The panel holds about 79,000 compounds, 15% with a hit somewhere; the sample as a whole holds those more often. Activity calls are given as the source filed them. No stated cut-off is given here; in the data, active means growth inhibition above about 70%; inactive means the rest.
Legend:
[1] = NCI Yeast Anticancer Drug Screen. Data for the wt1 strain (AID 149);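 further: 0% = growth of vehicle-treated wt1 cultures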; details: S. cerevisiae wt1 strain (SPY 50644) growth inhibition, hits give high values
Summary of the method: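 Readout: yeast growth inhibition, normalised to vehicle controls, in the wt1 strain exposed to test compounds.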

[2] = NCI Yeast Anticancer Drug Screen. Data for the rad50EPP+ strain (AID 151);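 further: 0% = growth of vehicle-treated control cultures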; details: S. cerevisiae rad50 mutant strain, hits give high values
Summary of the method: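 Yeast strain carrying rad50 alteration (rad50EPP+) exposed to compounds; growth inhibition measured relative to vehicle-treated controls.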

[3] = NCI Yeast Anticancer Drug Screen. Data for the rad50 strain (AID 155);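 further: 0% = growth of vehicle-only cultures of the same strain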; details: S. cerevisiae rad50 strain growth inhibition, hits give high values
Summary of the method: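 Compounds were tested on a yeast strain with an engineered DNA damage repair alteration; the reported value is growth inhibition normalised to vehicle treatment.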

[4] = NCI Yeast Anticancer Drug Screen. Data for the mec2-1 strain (AID 157); details: S. cerevisiae mec2-1 strain, hits give high values
Summary of the method: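 mec2-1 yeast strain, carrying an alteration in DNA damage repair or cell cycle control, was exposed to compounds; growth inhibition was measured relative to vehicle-treated controls.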

[5] = NCI Yeast Anticancer Drug Screen. Data for the rad14 strain (AID 159);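 further: 0% = growth of vehicle-treated control cultures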; details: S. cerevisiae rad14 strain growth inhibition, hits give high values
Summary of the method: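 Compound-treated yeast with a defined DNA-repair lesion; growth inhibition normalised to vehicle-treated cultures.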

[6] = NCI Yeast Anticancer Drug Screen. Data for the sgs1 mgt1 strain (AID 161);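 further: 0% = growth of cultures given vehicle only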; details: S. cerevisiae sgs1 mgt1 strain, hits give high values
Summary of the method: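 Yeast cells carrying a defined DNA-repair defect were exposed to test compounds. Growth inhibition was measured relative to vehicle-treated controls.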

[7] = NCI Yeast Anticancer Drug Screen. Data for the CLN2oe strain (AID 163);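 further: 0% = growth of vehicle-only control cultures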; details: S. cerevisiae CLN2oe strain, hits give high values
Summary of the method: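 Yeast cells carrying a defined cell-cycle control alteration were exposed to test compounds. Growth inhibition was scored against vehicle-treated control cultures.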

[8] = NCI Yeast Anticancer Drug Screen. Data for the cln2 rad14 strain (AID 165);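 further: 0% = growth equal to vehicle treated cultures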; details: S. cerevisiae cln2 rad14 strain, hits give high values
Summary of the method: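 Yeast carrying cln2 and rad14 alterations (cell cycle control and DNA damage repair) were exposed to compounds. Growth inhibition was measured against vehicle-treated controls.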

[9] = NCI Yeast Anticancer Drug Screen. Data for the bub3 strain (AID 167); details: S. cerevisiae bub3 mutant strain, hits give high values
Summary of the method: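 Growth of a checkpoint-deficient yeast mutant is measured after compound exposure. Values represent inhibition relative to vehicle.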

[10] = NCI Yeast Anticancer Drug Screen. Data for the wt2 strain (AID 169);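 further: 0% = growth of vehicle-treated yeast cultures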; details: S. cerevisiae wt2 strain growth inhibition, hits give high values
Summary of the method: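 Yeast cells were exposed to test compounds, and growth inhibition was measured relative to vehicle-treated controls.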

[11] = NCI Yeast Anticancer Drug Screen. Data for the mlh1 strain (AID 171);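 further: 0% = growth of vehicle-treated control cultures of the same strain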; details: S. cerevisiae mlh1 strain growth inhibition, hits give high values
Summary of the method: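 Yeast carrying a defined genetic alteration in DNA damage repair or cell cycle control were exposed to test compounds. Growth inhibition was measured relative to vehicle-treated controls.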

[12] = NCI Yeast Anticancer Drug Screen. Data for the sgs1 strain (AID 173);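 further: 0% = growth of vehicle-only control cultures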; details: S. cerevisiae sgs1 mutant, hits give high values
Summary of the method: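 Yeast mutant strains carrying defined defects in DNA damage repair or cell cycle control were exposed to test compounds. Growth inhibition was scored against vehicle-treated controls.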

[13] = NCI Yeast Anticancer Drug Screen. Data for the mlh1 rad18 strain (AID 175); details: S. cerevisiae mlh1 rad18 strain growth inhibition, hits give high values
Summary of the method: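 Growth inhibition of the yeast strain was measured after compound exposure and expressed relative to vehicle-treated controls. The strain carries defined defects in DNA damage repair.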

[14] = NCI Yeast Anticancer Drug Screen. Data for the rad18 strain (AID 177); details: S. cerevisiae rad18 mutant growth inhibition, hits give high values
Summary of the method: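 Yeast carrying a defined DNA damage repair alteration were exposed to compounds. Growth inhibition was expressed relative to vehicle-treated controls.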

[15] = at 5.0 µM (retest, dose inferred, filed as 0.5)
[16] = at 50.0 µM (retest, dose inferred, filed as 5.0)

Measured: growth inhibition

c1ccc2cc(OCC3CO3)c(OCC3CO3)cc2c1 (stereo unspecified)
active: [2]; at 100.0 µM 81% | [3]; [16] 91% | [3]; at 100.0 µM 83% | [5]; at 100.0 µM 82% | [6]; [15] 76% | [6]; [16] 93% | [6]; at 50.0 µM 76.8% | [12]; at 11.0 µM 70% | [12]; at 33.0 µM 82% | [12]; at 100.0 µM 84% | [13]; [15] 84% | [13]; [16] 96% | [13]; at 50.0 µM 81.7% | [14]; at 33.0 µM 86% | [14]; at 100.0 µM 92%
inactive: [1]; at 1.2 µM -21% | [1]; at 3.7 µM -21% | [1]; at 11.0 µM -24% | [1]; at 33.0 µM -16% | [1]; at 100.0 µM -2% | [2]; at 1.2 µM -21% | [2]; at 3.7 µM -4% | [2]; at 11.0 µM 22% | [2]; at 33.0 µM 59% | [3]; at 1.2 µM -26% | [3]; at 3.7 µM -21% | [3]; [15] 56% | [3]; at 11.0 µM 3% | [3]; at 33.0 µM 59% | [3]; at 50.0 µM 57.1% | [4]; at 1.2 µM -29% | [4]; at 3.7 µM -18% | [4]; [15] 27% | [4]; at 11.0 µM -29% | [4]; at 33.0 µM 1% | [4]; [16] 67% | [4]; at 50.0 µM 58.8% | [4]; at 100.0 µM 64% | [5]; at 1.2 µM -21% | [5]; at 3.7 µM -8% | [5]; at 11.0 µM 1% | [5]; at 33.0 µM 35% | [7]; at 1.2 µM -10% | [7]; at 3.7 µM -2% | [7]; at 11.0 µM -11% | [7]; at 33.0 µM -6% | [7]; at 100.0 µM 35% | [8]; [15] 14% | [8]; [16] 63% | [8]; at 50.0 µM 60.7% | [9]; at 1.2 µM -22% | [9]; at 3.7 µM -26% | [9]; [15] 19% | [9]; at 11.0 µM -24% | [9]; at 33.0 µM -22% | [9]; [16] 29% | [9]; at 50.0 µM -7.95% | [9]; at 100.0 µM 0% | [10]; at 1.2 µM -38% | [10]; at 3.7 µM -33% | [10]; at 11.0 µM -37% | [10]; at 33.0 µM -19% | [10]; at 100.0 µM 0% | [11]; at 1.2 µM -37% | [11]; at 3.7 µM -32% | [11]; at 11.0 µM -33% | [11]; at 33.0 µM -26% | [11]; at 100.0 µM 14% | [12]; at 1.2 µM -2% | [12]; at 3.7 µM 37% | [14]; at 1.2 µM -8% | [14]; at 3.7 µM 33% | [14]; at 11.0 µM 69%

CCC1SC(=S)N(c2ccc(Cl)cc2)C1=O (stereo unspecified)
active: [1]; at 100.0 µM 78% | [2]; at 33.0 µM 96% | [2]; at 100.0 µM 98% | [3]; at 33.0 µM 84% | [3]; at 100.0 µM 96% | [5]; at 100.0 µM 75% | [7]; at 100.0 µM 75% | [9]; at 100.0 µM 97% | [10]; at 100.0 µM 92% | [11]; at 100.0 µM 97% | [12]; at 33.0 µM 75% | [12]; at 100.0 µM 98% | [13]; [16] 71% | [14]; at 100.0 µM 87%
inactive: [1]; at 1.2 µM -2% | [1]; at 3.7 µM -2% | [1]; at 11.0 µM 10% | [1]; at 33.0 µM 23% | [2]; at 1.2 µM -5% | [2]; at 3.7 µM 21% | [2]; at 11.0 µM 42% | [3]; at 1.2 µM -17% | [3]; at 3.7 µM -19% | [3]; [15] 8% | [3]; at 11.0 µM 6% | [3]; [16] 35% | [3]; at 50.0 µM 45% | [4]; at 1.2 µM -3% | [4]; at 3.7 µM -5% | [4]; [15] 1% | [4]; at 11.0 µM -6% | [4]; at 33.0 µM -9% | [4]; [16] 43% | [4]; at 50.0 µM 26.7% | [4]; at 100.0 µM 16% | [5]; at 1.2 µM 4% | [5]; at 3.7 µM 1% | [5]; at 11.0 µM 12% | [5]; at 33.0 µM 26% | [6]; [15] 4% | [6]; [16] 68% | [6]; at 50.0 µM 66% | [7]; at 1.2 µM -9% | [7]; at 3.7 µM -10% | [7]; at 11.0 µM -16% | [7]; at 33.0 µM -20% | [8]; [15] -3% | [8]; [16] -4% | [8]; at 50.0 µM -11.6% | [9]; at 1.2 µM -11% | [9]; at 3.7 µM -10% | [9]; [15] -6% | [9]; at 11.0 µM -13% | [9]; at 33.0 µM 22% | [9]; [16] 44% | [9]; at 50.0 µM 6.05% | [10]; at 1.2 µM -5% | [10]; at 3.7 µM 1% | [10]; at 11.0 µM 20% | [10]; at 33.0 µM 65% | [11]; at 1.2 µM -14% | [11]; at 3.7 µM -10% | [11]; at 11.0 µM -10% | [11]; at 33.0 µM 48% | [12]; at 1.2 µM -8% | [12]; at 3.7 µM -8% | [12]; at 11.0 µM 22% | [13]; [15] 0% | [13]; at 50.0 µM 65% | [14]; at 1.2 µM -8% | [14]; at 3.7 µM -10% | [14]; at 11.0 µM -3% | [14]; at 33.0 µM 48%
